Results taken from PubChem BioAssay (NCI).
About 83,000 compounds went through this panel and 20% of them were active in at least one assay; those are over-represented in the sample as a whole.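 Cells were grown in 96-well plates and exposed to the test compound at a single concentration for 48 hours; results are reported as percent growth, with values below 10 considered active.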 Unmarked numbers belong to inactive results. Active and inactive are the calls of the source.

test system: MCF7 breast; test: NCI-60 one-dose screen, 48 h (100 = growth as untreated, 0 = no growth, -100 = all killed); details: 10 µM unless noted

SMILES	growth
COC(=O)c1cc2oc(/C=N\NC(=O)c3cc4oc(C)c(C)c4[nH]3)cc2[nH]1	86.8%
COc1cccc(-c2nc(-c3ccc(N)cc3)co2)c1	98.9%
CC(=O)c1nn(-c2ccccc2)c(=Nc2ccccc2)cc1C	93.4%
COc1cc(/C=C2\CN(S(=O)(=O)c3ccc(C)cc3)C/C(=C\c3cc(CN4CCOCC4)c(O)c(OC)c3)C2=O)cc(CN2CCOCC2)c1O	10.6%
CCOc1cc(/C=C/C(=O)C(C(=O)/C=C/c2ccc(OC(=O)CNc3nnc(C)s3)c(OCC)c2)C(=O)CNc2nnc(C)s2)ccc1OC(=O)CNc1nnc(C)s1	-6.02% (active)
O=C(N/N=C/c1cccc([N+](=O)[O-])c1)c1ccc(Br)o1	78.1%
O=C(CN1CCN(c2ccc(Cl)cc2)CC1)N1CCN(c2nnc(-c3ccccc3)c(-c3ccccc3)n2)CC1	20.9%
O=C1CNc2cc(Cl)ccc2N1	102%
Cc1cnc2nc(-c3ccc(N(C)C)cc3)cn2c1	92.1%
CCCCNCCCN(CCCC)CCCNCCCC	95.8%
C/C(=C\CCc1ccoc1)CC/C=C(\C)CCCC1COC(=O)C1 (centres undefined)	90.6%
O=C(c1ccccc1)c1ccc(Oc2ccc([N+](=O)[O-])cc2[N+](=O)[O-])cc1	15.6%
OCCN1CCN(CCCN2c3ccccc3Sc3ccc(C(F)(F)F)cc32)CC1	18.3%
COP(=O)(OC)C(c1ccc(O)cc1)(c1ccc(O)cc1)c1ccc(O)cc1	109%
CC(=O)N1N=C(c2ccc(Nc3nc(NCCO)nc(NCCO)n3)cc2)CC1c1ccc(Cl)cc1 (centres undefined)	90.5%
[N-]=[N+]=NCc1cccc(/C(O)=C/C(=O)C(=O)O)c1	98.6%
O=C(COc1cccc(/C=C2\Cc3ccccc3C2=O)c1)c1ccc(Cl)cc1	78%
O=[N+]([O-])c1ccc(N=Nc2c(Cl)cc(O)cc2Cl)cc1	1.11% (active)
O=c1c2ccccc2c2nccn2c2cc(Cl)ccc12	122%
CCN(CC)CCCCCCCNc1c2ccc(Cl)cc2nc2ccc(OC)cc12	-32.4% (active)

SMILES	growth
COc1cccc(C2=NN(C(C)=O)C(c3cc(OC)c(OC)c(OC)c3)C2)c1 (centres undefined)	3.81% (active)
O=C(c1ccccc1)C(CN1CCCCC1)c1ccccc1 (centres undefined)	0.432% (active)
Nc1ccn(C2O[C@H](CO)[C@@H](O)[C@@H]2O)c(=O)n1 (some centres undefined)	24%
O=C(Nc1cccc(Cl)c1)Nc1cccc(Cl)c1	64.3%
COc1cccc(N2CCN(c3cccc(C)n3)CC2)c1	95.4%
Cc1cn(C(C=O)OC(C=O)CO)c(=O)[nH]c1=O (centres undefined)	95.1%
CCOC(=O)CCC(=O)O[C@H]1[C@H](O[C@@H]2[C@@H](C)[C@H](O[C@H]3C[C@@](C)(OC)[C@@H](O)[C@H](C)O3)[C@@H](C)C(=O)O[C@H](CC)[C@@](C)(O)[C@H](O)[C@@H](C)C(=O)[C@H](C)C[C@@]2(C)O)O[C@H](C)C[C@@H]1N(C)C	113%
O=C(CNc1ccc2c(c1)C(=O)c1ccccc1C2=O)Nc1ccc2c(c1)C(=O)c1ccccc1C2=O	-71.1% (active)
O=c1[nH]c(N2CCC(Cc3ccccc3)CC2)nc2sc3c(c12)CCCC3	98.1%
Cn1cc(NC(=O)Nc2cc(C(=O)O)n(C)c2)cc1C(=O)O	116%
O=C(CN1CCN(c2ccc(Cl)cc2)CC1)N1CCN(c2nnc(-c3ccc(Cl)cc3)c(-c3ccc(Cl)cc3)n2)CC1	56.7%
O=C(Nc1ccc(Cl)cc1)Nc1ccccc1CNc1nc(Nc2ccc(OCCN3CCCC3)cc2)ncc1Cl	-10.5% (active)
CCCCCCCCCCOC(C)=O	93.6%
CCN(CC)CCNCC(=O)Oc1ccc(/C=C/C(=O)CC(=O)/C=C/c2ccc(OC(=O)CNCCN(CC)CC)c(OC)c2)cc1OC	11.6%
CC(=O)N1N=C(c2ccc(C(F)(F)F)cc2)CC1c1ccc2c(c1)OCO2 (centres undefined)	78.6%
O=C1CSC(c2ccccc2O)N1c1nnc(Cn2ccnc2)o1 (centres undefined)	47.9%
O=C(/C=C/c1cccc(Nc2ccnc3cc(Cl)ccc23)c1)c1ccc(Cl)cc1	27.6%
CC(NNC(=S)N1CCCCCC1)c1ccc2ccccc2n1 (centres undefined)	16.5%
O=C(Nc1nc(-c2ccc(Cl)cc2)cs1)c1cc(-c2ccc(Br)cc2)nc2ccc(Cl)cc12	16.4%
